Tau fibril FP – qHTS for Inhibitors of Tau Fibril Formation, Fluorescence Polarization; Microtubule-associated protein tau (Homo sapiens), P10636; K18 P301L tau heparin fibrillization, Alexa594 FP, 6 h; Potency, µM (series often up to 57.7 µM), most hits filed as inhibitors; 280,000 tested, 0.39% active; note: nearly all actives have a fitted effect of over 55% in size
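Steps: dispense K18 P301L tau (15 uM plus 0.24 uM Alexa 594 tracer, final) in pH 7 sodium acetate; add compound; add heparin (20 uM final); incubate 6 hr, 37 C; add ThT (30 uM final); after 1 hr ambient, read FP.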
JMJD2E inh – qHTS Assay for Inhibitors of Human Jumonji Domain Containing 2E (JMJD2E). 230,000 tested, 1.6% active. AID 2147, 2009. JMJD2E catalytic domain, FDH-coupled NADH fluorescence (FDH is formaldehyde dehydrogenase). Potency, µM (top dose mostly 57.1 µM), usual class: inhibitors; active = well fitted inhibition curve with a large enough effect, not every such curve was filed as active; inconclusive = small, poorly fitted or top-dose-only effect, or another doubt; inactive = no such curve, though single readings can be large or run the other way; note: nearly all actives have a fitted effect of over 50% in size
Target sequence (B2RXH2 1-337 limits assumed): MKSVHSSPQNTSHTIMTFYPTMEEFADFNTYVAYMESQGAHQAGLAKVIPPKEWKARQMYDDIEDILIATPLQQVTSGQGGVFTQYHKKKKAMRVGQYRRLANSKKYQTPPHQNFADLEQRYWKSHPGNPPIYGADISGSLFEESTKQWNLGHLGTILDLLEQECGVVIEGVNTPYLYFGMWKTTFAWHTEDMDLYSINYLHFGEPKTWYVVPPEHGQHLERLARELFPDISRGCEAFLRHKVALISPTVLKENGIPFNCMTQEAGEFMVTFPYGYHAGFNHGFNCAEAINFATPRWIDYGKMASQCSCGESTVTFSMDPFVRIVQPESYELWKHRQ
Tau fluor counter – Counterscreen qHTS for Inhibitors of Tau Fibril Formation, Fluorescence Polarization; tau K18 P301L Alexa594 fluorescence, heparin fibrillization; Potency, µM (doses to about 57.7 µM); 280,000 tested, 0.93% active; note: nearly all actives have a fitted effect of over 55% in size
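Human tau K18 P301L (15 uM unlabeled, 0.24 uM Alexa 594-labeled) in 100 mM sodium acetate pH 7 with 20 uM heparin, 6 hr at 37 C. ThT 30 uM added, 1 hr ambient; Alexa 594 FP and total fluorescence read at 555/632 nm.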
TexasRed fluor – Total Fluorescence Counterscreen for Inhibitors of the Interaction of Thyroid Hormone Receptor and Steroid Receptor Coregulator 2; TRb/SRC2 Texas Red total fluorescence interference; Potency, µM (titrated, usually from 106 µM); 280,000 tested, 0.29% active; AID 1479, 2009; active = well fitted curve in either direction with a large enough effect; inconclusive = small, poorly fitted or top-dose-only effect
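Flags fluorescent or light-absorbing compounds by total fluorescence, S + 2P, at 555 nm excitation and 632 nm emission. Mixture: 20 nM Texas Red SRC2 peptide, 0.6 uM human TRb LBD, 1 uM T3, 5% DMSO; compound exposure 5 h at ambient temperature.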
TRb SRC2 PPI – qHTS for Inhibitors of the Interaction of Thyroid Hormone Receptor and Steroid Receptor Coregulator 2 | Thyroid hormone receptor beta (Homo sapiens), P10828 | TRbeta-SRC2 peptide binding, fluorescence polarization; receptor liganded with 1 µM T3 | Potency, µM (series often up to 106 µM), actives largely listed as inhibitors | 280,000 tested, 0.065% active; note: nearly all actives have a fitted effect of over 50% in size
Target sequence (P10828 whole entry, looked up): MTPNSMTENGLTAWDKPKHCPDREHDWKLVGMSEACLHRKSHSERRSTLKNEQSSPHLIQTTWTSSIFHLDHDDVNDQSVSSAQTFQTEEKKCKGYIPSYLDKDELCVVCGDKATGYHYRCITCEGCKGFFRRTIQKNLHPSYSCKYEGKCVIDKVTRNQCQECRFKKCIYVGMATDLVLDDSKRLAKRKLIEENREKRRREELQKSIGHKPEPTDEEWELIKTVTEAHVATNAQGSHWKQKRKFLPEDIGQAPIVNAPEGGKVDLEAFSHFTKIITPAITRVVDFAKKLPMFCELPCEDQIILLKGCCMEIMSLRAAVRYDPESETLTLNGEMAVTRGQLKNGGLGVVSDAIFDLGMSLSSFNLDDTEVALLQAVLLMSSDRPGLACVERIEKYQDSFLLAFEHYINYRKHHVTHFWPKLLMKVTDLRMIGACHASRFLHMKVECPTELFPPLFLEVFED
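TRb LBD 0.6 uM + Texas Red SRC2 peptide 20 nM, 1 uM T3, Tris buffer w/ 5% DMSO; compound pinned, 5 h RT; FP read ex 555/em 632; normalized to unbound and bound controls.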
Tau fibril ThT – qHTS for Inhibitors of Tau Fibril Formation, Thioflavin T Binding; Microtubule-associated protein tau (Homo sapiens), P10636; recombinant tau K18 P301L (four-repeat tau fragment), heparin-induced fibrillization, ThT fluorescence; Potency, µM (top dose mostly 57.4 µM), usual class: inhibitors; 270,000 tested, 2.1% active; AID 1460, 2008; note: nearly all actives have a fitted effect of over 55% in size
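K18 P301L tau (15 uM + 0.24 uM Alexa 594-tagged), heparin 20 uM, NaOAc pH 7, 6 h 37 C; ThT 30 uM, 1 h RT, ex 450/em 510 nm.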
Large screens that a line does not name were inactive; [ ] = remark or other dose. Most compounds without a hit are left out; they make up all but 3.5% or so of the library. Unless noted, calls come from the whole dose curve; as a rule, active = well fitted curve in the direction sought with a large enough effect; inconclusive = small, poorly fitted or top-dose-only effect, or another doubt; inactive = no such curve, though single readings can be large; an effect the other way counts as inactive or inconclusive.

Fc1ccc(-n2ncc3c(Nc4cccc(Cl)c4)ncnc32)cc1	Tau fibril FP 10µM, Tau fluor counter inconclusive, Tau fibril ThT inconclusive (no result: JMJD2E inh)
O=C(CC1SC(=NCCc2ccccc2)N(/N=C/c2cccs2)C1=O)Nc1ccc(Cl)cc1 (stereo unspecified)	none
COc1ccc(N2CCC(CNC(=O)Nc3ccc(OC)cc3OC)C2)cc1 (stereo unspecified)	JMJD2E inh inconclusive, Tau fluor counter inconclusive, Tau fibril ThT 14µM
O=C(Nc1ccc(OC(F)(F)F)cc1)C1CCCN(S(=O)(=O)c2cccnc2)C1 (stereo unspecified)	none
Cc1cc(Br)ccc1SCC(=O)OCC(=O)c1c(N)n(C)c(=O)n(C)c1=O	Tau fibril FP inconclusive, Tau fluor counter inconclusive
COc1cccc(/C=N/NC(=O)c2cc3c(OC)cccc3[nH]2)c1O	JMJD2E inh 25.1µM, Tau fibril ThT inconclusive
O=C(O)CCN1C(=O)NC2(CCCC2)C1=O	none
N#Cc1ccc(-c2cccnc2)nc1SCC(=O)c1ccccc1	Tau fluor counter inconclusive, Tau fibril ThT 4.47µM
COc1ccc(/C=C/C(=O)Nc2ccc3nc(N4CCCCC4)cc(C)c3c2)cc1OC	Tau fibril FP inconclusive, Tau fluor counter 7.94µM[quencher], Tau fibril ThT 2.82µM (no result: JMJD2E inh)
Cc1c(C(=O)O)cccc1-n1c(C)cc(/C=C(/C#N)C(=O)NCc2ccccc2)c1C	none
N#CC(C#N)=NNc1ccc(S(=O)(=O)N2CCCCC2)cc1	Tau fluor counter inconclusive, Tau fibril ThT 16µM
Cc1ccc(S(=O)(=O)N2CN(Cc3ccco3)c3nc4ccccc4nc32)cc1	JMJD2E inh inconclusive
Cc1cc(NC2CCCCC2)nc(-c2ccccc2O)n1	none
S=c1[nH]nc(-c2ccncc2)n1/N=C/C=C/c1ccco1	Tau fibril ThT inconclusive
CCc1ccc(NC(=O)N2CC(C)Oc3ccc(C)cc32)cc1 (stereo unspecified)	Tau fluor counter 2.5µM[quencher], TexasRed fluor inconclusive (no result: JMJD2E inh)
FC(F)(F)c1cccc(Cn2nnnc2-c2ccc(Cl)cc2)c1	none
N#C/C(=C1\C(=O)Nc2c(Cl)cc(Cl)cc21)c1nnc2n1CCCCC2	Tau fibril FP inconclusive, JMJD2E inh inconclusive, TRb SRC2 PPI inconclusive, Tau fibril ThT 16µM
COc1ccc(C(=O)Nc2nnc(S(=O)(=O)N3CCC(C)CC3)s2)cc1OC	Tau fluor counter inconclusive, Tau fibril ThT 12.6µM (no result: JMJD2E inh)
CCN(CC)N=Nc1ccc(S(N)(=O)=O)cc1	Tau fibril FP inconclusive
CCOc1ccc(NS(=O)(=O)c2ccc3[nH]c4c(c3c2)CCCC4)cc1	Tau fluor counter 12.6µM[quencher] (no result: JMJD2E inh)
CC(C)(C)N1NC(=O)Nc2ccccc2C1=O	none
COc1cc(OC)c(NC(=O)Nc2ccccc2OCc2cc(=O)n3cc(C)ccc3n2)cc1Cl	Tau fibril FP inconclusive, Tau fluor counter inconclusive, Tau fibril ThT inconclusive (no result: JMJD2E inh)
COc1ccc(C=O)cc1OS(=O)(=O)c1ccc(NC(C)=O)cc1	none
COc1ccc2c(C)cc(SCC(=O)Nc3ncc(Cl)cc3Cl)nc2c1	none
O=C(O)CCCC(=O)Nc1ccc(N=Nc2ccccc2)cc1	Tau fibril ThT inconclusive
COc1ccc(-c2nc(-c3ccccc3)c(-c3ccccc3)[nH]2)cc1Br	Tau fibril FP inconclusive, Tau fluor counter inconclusive, TexasRed fluor inconclusive, Tau fibril ThT inconclusive (no result: JMJD2E inh)
CCNC(=O)NC(=O)C(C)OC(=O)c1cccn1C (stereo unspecified)	none
C=CCOC(=O)C1=C(C)NC2(O)c3ccccc3C(=O)C12O (stereo unspecified)	Tau fibril FP inconclusive, Tau fibril ThT 13µM
Cc1ccc([C@H]2Nc3ccc(S(=O)(=O)Nc4cccc(Cl)c4C)cc3[C@H]3C=CC[C@H]32)cc1	Tau fluor counter inconclusive, Tau fibril ThT 12.6µM (no result: JMJD2E inh)
CC(C)C1=CC2=CC[C@@H]3[C@@](C)(C(=O)O)CCC[C@]3(C)C2CC1 (stereo partly specified)	JMJD2E inh 35µM
C/C(=N\Nc1ccc([N+](=O)[O-])cc1[N+](=O)[O-])c1cc2c(ccc3ccccc32)oc1=O	Tau fibril ThT inconclusive
CCOC(=O)c1c(NC(=O)Nc2ccc(Cl)cc2)sc(C)c1C	none
COc1cc(/C=C/C(=O)c2ccc(NS(=O)(=O)c3ccc(C)cc3)cc2)ccc1OC(F)F	none
O=C(NCc1ccccc1)c1ccc2nc(-c3ccco3)c(-c3ccco3)nc2c1	Tau fibril FP inconclusive, JMJD2E inh inconclusive, Tau fluor counter inconclusive, TexasRed fluor inconclusive, Tau fibril ThT 14µM
COc1cc(/C=C/C(=O)c2ccc(C)c([N+](=O)[O-])c2)cc(OC)c1O	Tau fluor counter inconclusive, Tau fibril ThT 6.31µM
CCOC(=O)N1CCN(C(=O)CSCC(=O)Nc2nc(-c3ccc(-c4ccccc4)cc3)cs2)CC1	JMJD2E inh 35.5µM, Tau fibril ThT inconclusive
Cc1ccc(NC(=O)CN2C(=O)S/C(=C\c3ccccn3)C2=O)cc1	none
COc1nc(/C=C/N(C)C)c([N+](=O)[O-])c(OC)n1	Tau fluor counter inconclusive, Tau fibril ThT 8.91µM
Cc1[nH]c2ccccc2c1/C=N/NC(=O)CCC(=O)NCc1ccccc1	Tau fluor counter inconclusive, Tau fibril ThT inconclusive
CN(C)Cc1ccc(O)c(CCc2ccccc2)n1	none
CNc1nc2ccccc2n1/N=C/c1cccc(OC)c1OC	Tau fibril ThT inconclusive
CC(=O)Nc1ccc(OC(=O)c2ccc(Br)c([N+](=O)[O-])c2)cc1	Tau fibril FP inconclusive, Tau fluor counter inconclusive, Tau fibril ThT 25.1µM
CCN(CCCNC(=O)Cn1cc2c(n1)CCCC2)c1cccc(C)c1	none
COc1ccc(N2CCC(CNC(=O)Nc3ccc(C)c(C)c3)C2)cc1 (stereo unspecified)	Tau fluor counter inconclusive, Tau fibril ThT inconclusive
C=CCNC(NC(=O)c1ccccc1)(C(=O)OCC)C(F)(F)F (stereo unspecified)	none
Cc1ccc(N2C(=O)c3ccc(C(=O)N4CCN(c5ccc(C)c(C)c5)CC4)cc3C2=O)cc1	none
O=C(Nc1nc2ccc(Cl)cc2s1)c1ccc(Br)o1	none
CCOC(=O)c1c(N)sc(C(O)(C(F)(F)F)C(F)(F)F)c1-c1ccc(Cl)cc1	Tau fluor counter 25µM[quencher], Tau fibril ThT inconclusive
Cc1nc(N)sc1N=Nc1ccc(F)cc1	Tau fluor counter inconclusive, Tau fibril ThT 8.9µM
O=C1C=CC(=O)C2=C1C1c3ccccc3C2c2ccccc21	Tau fibril FP 35µM, JMJD2E inh 14µM, Tau fluor counter inconclusive, Tau fibril ThT 20µM

Screens: PubChem, National Center for Advancing Translational Sciences (NCATS)
